Measured values published in PubChem BioAssay (EPA / NIEHS).
Active and inactive are the calls of the source. How the source made its calls: active means hit-call score of the fitted dose curve at least 0.9, where 1 is the maximum; inactive means score below 0.9.

Legend:
[1] = read-out: Fatty acid synthase (Homo sapiens) (UniProt P49327); experiment: LTEA_HepaRG_FASN: Life Technologies and Expression Analysis (LTEA) Assay for Fatty Acid Synthase (FASN) using HepaRG (AID 2283448); conditions: mRNA level, 48 h; actives raise or lower the signal
How it was run: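 FASN expression changes, up or down relative to 0.5% DMSO, were measured by qRT-PCR in human HepaRG cells after 48 h treatment with chemicals at eight concentrations (half-log steps from 100 uM).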

[2] = read-out: Cyclin Dependent Kinase Inhibitor 1A (CDKN1A), CDKN1A (gene 1026); experiment: LTEA_HepaRG_CDKN1A: Life Technologies and Expression Analysis (LTEA) Assay for Cyclin Dependent Kinase Inhibitor 1A (CDKN1A) using HepaRG (AID 2283450); conditions: mRNA level, 48 h; actives raise or lower the signal
How it was run: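 Cryopreserved HepaRG cells were plated and cultured 48 h, then switched to serum-free induction medium. Chemicals (eight half-log concentrations, top 100 uM, 0.5% DMSO) were applied for 48 h. Lysates underwent qRT-PCR for CDKN1A with housekeeping normalization.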

[3] = read-out: Cyclin D1 (CCND1), CCND1 (gene 595); experiment: LTEA_HepaRG_CCND1: Life Technologies and Expression Analysis (LTEA) Assay for Cyclin D1 (CCND1) using HepaRG (AID 2283451); conditions: mRNA level, 48 h; actives raise or lower the signal
How it was run: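 Human liver HepaRG line; 48 h dosing, 8 conc. ≤100 uM, 0.5% DMSO; TaqMan qRT-PCR mRNA, 3 housekeeping genes; bidirectional curve fit vs DMSO.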

[4] = read-out: catalase (CAT), CAT (gene 847); experiment: LTEA_HepaRG_CAT: Life Technologies and Expression Analysis (LTEA) Assay for catalase (CAT) using HepaRG (AID 2283452); conditions: mRNA level, 48 h; actives raise or lower the signal;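 on AC50: TaqMan qRT-PCR signal normalized to ACTB GAPDH and POLR2A housekeeping genes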
How it was run: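 Differentiated HepaRG cells in serum-free induction medium were dosed 48 h in duplicate, eight half-log concentrations from 100 uM in 0.5% DMSO. Transcript measured by TaqMan qRT-PCR, normalised to ACTB/GAPDH/POLR2A, fitted bidirectionally against DMSO.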

[5] = read-out: flavin-containing dimethylaniline monooxygenases 3 (FMO3), FMO3 (gene 2328); experiment: LTEA_HepaRG_FMO3: Life Technologies and Expression Analysis (LTEA) Assay for flavin-containing dimethylaniline monooxygenases 3 (FMO3) using HepaRG (AID 2283453); conditions: mRNA level, 48 h; actives raise or lower the signal
How it was run: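 Differentiated HepaRG cells in serum-free induction medium, exposed 48 h in duplicate to 8 half-log concentrations up to 100 uM in 0.5% DMSO. FMO3 mRNA by qRT-PCR, normalized to ACTB, GAPDH, POLR2A; bidirectional fit vs DMSO.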

[6] = read-out: Cytochrome P450 (CYP1A1), CYP1A1 (gene 1543); experiment: LTEA_HepaRG_CYP1A1: Life Technologies and Expression Analysis (LTEA) Assay for Cytochrome P450 (CYP1A1) using HepaRG (AID 2283454); conditions: mRNA level, 48 h; actives raise or lower the signal
How it was run: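 Induction of CYP1A1 mRNA in a human hepatic cell line was measured 48 h after dosing, with 1 mM phenobarbital as induction positive control and 0.5% DMSO vehicle as baseline for bidirectional curve fitting.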

[7] = read-out: Forkhead box O1 (FOXO1), FOXO1 (gene 2308); experiment: LTEA_HepaRG_FOXO1: Life Technologies and Expression Analysis (LTEA) Assay for Forkhead box O1 (FOXO1) using HepaRG (AID 2283456); conditions: mRNA level, 48 h; actives raise or lower the signal
How it was run: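 Differentiated human HepaRG cells in serum-free induction medium were exposed in duplicate for 48 h to eight half-log concentrations (top 100 uM, 0.5% DMSO). FOXO1 mRNA was measured by TaqMan qRT-PCR, normalised to ACTB, GAPDH and POLR2A, and fitted bidirectionally against DMSO.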

[8] = read-out: growth arrest and DNA damage 45 (GADD45A), GADD45A (gene 1647); experiment: LTEA_HepaRG_GADD45A: Life Technologies and Expression Analysis (LTEA) Assay for growth arrest and DNA damage 45 (GADD45A) using HepaRG (AID 2283458); conditions: mRNA level, 48 h; actives raise or lower the signal
How it was run: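 Cells plated and cultured 48 h, switched to serum-free induction medium, then dosed for 48 h (100 uM top, half-log dilutions, 0.5% DMSO). RNA was isolated and transcript measured by Fluidigm qRT-PCR.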

[9] = read-out: Forkhead box O3 (FOXO3), FOXO3 (gene 2309); experiment: LTEA_HepaRG_FOXO3: Life Technologies and Expression Analysis (LTEA) Assay for Forkhead box O3 (FOXO3) using HepaRG (AID 2283459); conditions: mRNA level, 48 h; actives raise or lower the signal
How it was run: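 Differentiated human HepaRG cells in serum-free induction medium were exposed in duplicate for 48 h to eight half-log concentrations up to 100 uM in 0.5% DMSO. FOXO3 mRNA was quantified by qRT-PCR, normalized to ACTB, GAPDH and POLR2A, with bidirectional fitting versus DMSO.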

[10] = read-out: ABC Transporter (ABCB1), ABCB1 (gene 5243); experiment: LTEA_HepaRG_ABCB1: Life Technologies and Expression Analysis (LTEA) Assay for ABC Transporter (ABCB1) using HepaRG (AID 2283460); conditions: mRNA level, 48 h; actives raise or lower the signal
How it was run: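 Differentiated human HepaRG cells, plated 48 h then switched to serum-free induction medium, were exposed in duplicate to eight half-log concentrations up to 100 uM in 0.5% DMSO for 48 h. ABCB1 mRNA was measured by TaqMan qRT-PCR, normalized to ACTB/GAPDH/POLR2A.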

[11] = read-out: growth arrest and DNA damage 45 (GADD45B), GADD45B (gene 4616); experiment: LTEA_HepaRG_GADD45B: Life Technologies and Expression Analysis (LTEA) Assay for growth arrest and DNA damage 45 (GADD45B) using HepaRG (AID 2283461); conditions: mRNA level, 48 h; actives raise or lower the signal
How it was run: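 Values are bidirectional concentration-response fits against 0.5% DMSO controls. Underlying data: qRT-PCR mRNA levels in human HepaRG liver cells treated 48 h in serum-free induction medium, eight concentrations topping at 100 uM.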

[12] = read-out: ABC Transporter (ABCC3), ABCC3 (gene 8714); experiment: LTEA_HepaRG_ABCC3: Life Technologies and Expression Analysis (LTEA) Assay for ABC Transporter (ABCC3) using HepaRG (AID 2283462); conditions: mRNA level, 48 h; actives raise or lower the signal
How it was run: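 Differentiated HepaRG liver cells receive test chemicals at eight concentrations (max 100 uM) for 48 h. Expression of ABCC3 is quantified by qRT-PCR against ACTB, GAPDH and POLR2A, and activity is fitted in both directions against the DMSO control.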

[13] = read-out: ABC Transporter (ABCB11), ABCB11 (gene 8647); experiment: LTEA_HepaRG_ABCB11: Life Technologies and Expression Analysis (LTEA) Assay for ABC Transporter (ABCB11) using HepaRG (AID 2283463); conditions: mRNA level, 48 h; actives raise or lower the signal
How it was run: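 Differentiated human HepaRG cells were exposed for 48 h in serum-free induction medium to eight half-log concentrations up to 100 uM in 0.5% DMSO. ABCB11 mRNA was quantified by qRT-PCR, normalized to ACTB, GAPDH and POLR2A, and fitted bidirectionally versus DMSO.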

[14] = read-out: ABC Transporter (ABCC2), ABCC2 (gene 1244); experiment: LTEA_HepaRG_ABCC2: Life Technologies and Expression Analysis (LTEA) Assay for ABC Transporter (ABCC2) using HepaRG (AID 2283464); conditions: mRNA level, 48 h; actives raise or lower the signal
How it was run: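 Gene expression of ABCC2 was determined by qRT-PCR in HepaRG cells exposed 48 h to chemicals (highest 100 uM, half-log dilutions). Activity was fitted in both directions relative to 0.5% DMSO vehicle.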

[15] = read-out: Broad substrate specificity ATP-binding cassette transporter ABCG2 (Homo sapiens) (UniProt Q9UNQ0); experiment: LTEA_HepaRG_ABCG2: Life Technologies and Expression Analysis (LTEA) Assay for ABC Transporter (ABCG2) using HepaRG (AID 2283465); conditions: mRNA level, 48 h; actives raise or lower the signal
How it was run: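 Differentiated HepaRG cells in serum-free induction medium were exposed for 48 h, in duplicate, to eight half-log concentrations up to 100 uM in 0.5% DMSO. ABCG2 mRNA was measured by TaqMan qRT-PCR, normalized to ACTB, GAPDH and POLR2A, and fitted bidirectionally versus DMSO.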

[16] = read-out: ATP-citrate lyase (ACLY), ACLY (gene 47); experiment: LTEA_HepaRG_ACLY: Life Technologies and Expression Analysis (LTEA) Assay for ATP-citrate lyase (ACLY) using HepaRG (AID 2283466); conditions: mRNA level, 48 h; actives raise or lower the signal
How it was run: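 Differentiated human HepaRG cells in serum-free induction medium exposed 48 h, in duplicate, to eight half-log concentrations from 100 uM top in 0.5% DMSO; ACLY mRNA measured by qRT-PCR, normalized to ACTB, GAPDH, POLR2A, fitted bidirectionally versus DMSO.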

[17] = read-out: Peroxisomal acyl-coenzyme A oxidase 1 (ACOX1) gene, ACOX1 (gene 51); experiment: LTEA_HepaRG_ACOX1: Life Technologies and Expression Analysis (LTEA) Assay for Peroxisomal acyl-coenzyme A oxidase 1 (ACOX1) gene using HepaRG (AID 2283467); conditions: mRNA level, 48 h; actives raise or lower the signal
How it was run: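 Differentiated human HepaRG cells were exposed in duplicate for 48 h in serum-free induction medium to eight half-log concentrations up to 100 uM in 0.5% DMSO. ACOX1 mRNA was then quantified by TaqMan qRT-PCR, normalized to ACTB, GAPDH and POLR2A.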

[18] = read-out: CFLAR gene, CFLAR (gene 8837); experiment: LTEA_HepaRG_CFLAR: Life Technologies and Expression Analysis (LTEA) Assay for CFLAR gene using HepaRG (AID 2283455); conditions: mRNA level, 48 h; actives raise or lower the signal
How it was run: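 HepaRG cells were plated for 48 h, switched to serum-free induction medium, then exposed in duplicate for 48 h to 8 concentrations (top 100 uM, half-log steps, 0.5% DMSO). CFLAR mRNA was measured by qRT-PCR, normalized to ACTB, GAPDH and POLR2A.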

[19] = CEETOX_H295R_TESTO: CeeTox H295R High-throughput Steroidogenesis Assay for Testosterone (TESTO) (AID 2283457); conditions: actives raise or lower the signal
How it was run: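 Testosterone synthesis is assessed in human adrenocortical H295R cells after 48 h of chemical exposure, using HPLC-MS/MS of extracted medium. Activity is fitted in both directions against DMSO control.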

[20] = read-out: Cyclin D2 (CCND2), CCND2 (gene 894); experiment: LTEA_HepaRG_CCND2: Life Technologies and Expression Analysis (LTEA) Assay for Cyclin D2 (CCND2) using HepaRG (AID 2283449); conditions: mRNA level, 48 h; actives raise or lower the signal;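 further: CCND2 transcript measured by TaqMan qRT-PCR and normalised to three housekeeping genes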
How it was run: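 Differentiated human HepaRG cells were exposed for 48 h in serum-free induction medium to eight half-log concentrations topping at 100 uM (0.5% DMSO vehicle). CCND2 mRNA was quantified by TaqMan qRT-PCR, normalised to ACTB, GAPDH and POLR2A, and fitted bidirectionally against DMSO.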

Measured: AC50

Sequence of Fatty acid synthase (Homo sapiens) (P49327 whole entry, looked up): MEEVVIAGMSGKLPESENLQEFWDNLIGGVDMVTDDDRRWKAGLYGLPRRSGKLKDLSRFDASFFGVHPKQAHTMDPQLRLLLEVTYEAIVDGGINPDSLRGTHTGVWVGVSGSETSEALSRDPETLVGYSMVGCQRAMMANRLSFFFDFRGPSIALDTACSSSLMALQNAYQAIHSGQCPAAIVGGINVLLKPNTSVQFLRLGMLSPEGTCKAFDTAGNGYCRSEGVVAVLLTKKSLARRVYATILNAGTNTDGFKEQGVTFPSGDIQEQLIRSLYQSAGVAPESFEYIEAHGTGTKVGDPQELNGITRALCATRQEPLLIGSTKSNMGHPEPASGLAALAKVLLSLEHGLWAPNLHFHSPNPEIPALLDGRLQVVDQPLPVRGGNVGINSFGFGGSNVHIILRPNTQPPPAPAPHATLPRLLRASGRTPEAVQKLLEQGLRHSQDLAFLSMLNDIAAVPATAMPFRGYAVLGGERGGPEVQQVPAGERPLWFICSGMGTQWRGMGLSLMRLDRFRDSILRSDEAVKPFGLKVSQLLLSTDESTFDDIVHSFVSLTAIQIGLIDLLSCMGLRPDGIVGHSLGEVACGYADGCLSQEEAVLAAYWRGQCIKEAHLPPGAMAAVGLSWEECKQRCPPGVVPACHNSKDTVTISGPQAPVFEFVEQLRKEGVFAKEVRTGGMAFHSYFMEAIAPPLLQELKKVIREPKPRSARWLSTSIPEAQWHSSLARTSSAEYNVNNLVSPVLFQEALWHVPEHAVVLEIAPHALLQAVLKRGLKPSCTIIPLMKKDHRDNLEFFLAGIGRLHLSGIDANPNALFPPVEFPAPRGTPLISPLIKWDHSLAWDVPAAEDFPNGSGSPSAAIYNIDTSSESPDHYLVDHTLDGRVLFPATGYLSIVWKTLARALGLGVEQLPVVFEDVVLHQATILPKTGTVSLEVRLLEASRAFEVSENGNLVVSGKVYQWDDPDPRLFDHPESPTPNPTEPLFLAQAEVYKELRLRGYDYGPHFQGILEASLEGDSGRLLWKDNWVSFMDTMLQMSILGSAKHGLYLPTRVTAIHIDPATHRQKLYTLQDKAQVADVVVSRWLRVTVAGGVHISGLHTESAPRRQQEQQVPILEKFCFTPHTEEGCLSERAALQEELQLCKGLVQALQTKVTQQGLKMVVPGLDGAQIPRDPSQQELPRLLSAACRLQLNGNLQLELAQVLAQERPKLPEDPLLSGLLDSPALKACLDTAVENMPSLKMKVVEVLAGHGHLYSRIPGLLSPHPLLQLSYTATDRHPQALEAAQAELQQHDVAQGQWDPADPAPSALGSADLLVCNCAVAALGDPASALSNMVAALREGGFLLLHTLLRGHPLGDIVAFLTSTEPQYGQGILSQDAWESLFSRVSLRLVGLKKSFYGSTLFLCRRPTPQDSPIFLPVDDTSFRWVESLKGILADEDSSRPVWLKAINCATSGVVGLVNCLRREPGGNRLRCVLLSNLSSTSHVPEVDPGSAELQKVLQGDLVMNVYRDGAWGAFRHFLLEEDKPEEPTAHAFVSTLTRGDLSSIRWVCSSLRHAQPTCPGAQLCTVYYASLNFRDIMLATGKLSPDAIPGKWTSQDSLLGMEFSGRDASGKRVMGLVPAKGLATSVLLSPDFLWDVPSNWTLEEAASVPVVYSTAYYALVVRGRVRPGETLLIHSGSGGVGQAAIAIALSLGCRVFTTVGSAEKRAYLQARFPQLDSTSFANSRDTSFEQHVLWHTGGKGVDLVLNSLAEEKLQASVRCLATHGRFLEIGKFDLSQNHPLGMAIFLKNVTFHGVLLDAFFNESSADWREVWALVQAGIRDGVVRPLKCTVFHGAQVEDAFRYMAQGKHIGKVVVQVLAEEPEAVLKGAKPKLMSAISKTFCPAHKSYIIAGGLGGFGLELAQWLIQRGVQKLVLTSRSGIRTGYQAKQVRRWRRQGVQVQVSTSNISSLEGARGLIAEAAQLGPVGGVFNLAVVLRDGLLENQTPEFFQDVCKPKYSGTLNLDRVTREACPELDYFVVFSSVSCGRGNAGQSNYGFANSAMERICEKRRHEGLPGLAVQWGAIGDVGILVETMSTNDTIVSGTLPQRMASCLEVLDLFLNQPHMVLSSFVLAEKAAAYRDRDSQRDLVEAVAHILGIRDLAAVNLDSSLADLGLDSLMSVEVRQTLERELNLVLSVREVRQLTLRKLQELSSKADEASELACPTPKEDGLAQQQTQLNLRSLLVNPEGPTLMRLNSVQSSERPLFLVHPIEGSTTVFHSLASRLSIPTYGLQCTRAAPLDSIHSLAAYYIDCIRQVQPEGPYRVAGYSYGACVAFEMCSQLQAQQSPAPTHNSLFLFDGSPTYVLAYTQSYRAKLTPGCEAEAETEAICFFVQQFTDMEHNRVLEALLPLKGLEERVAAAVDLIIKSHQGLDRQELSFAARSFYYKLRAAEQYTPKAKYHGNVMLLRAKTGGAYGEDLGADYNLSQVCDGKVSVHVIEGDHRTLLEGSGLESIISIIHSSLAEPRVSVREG
Sequence of Broad substrate specificity ATP-binding cassette transporter ABCG2 (Homo sapiens) (Q9UNQ0 whole entry, looked up): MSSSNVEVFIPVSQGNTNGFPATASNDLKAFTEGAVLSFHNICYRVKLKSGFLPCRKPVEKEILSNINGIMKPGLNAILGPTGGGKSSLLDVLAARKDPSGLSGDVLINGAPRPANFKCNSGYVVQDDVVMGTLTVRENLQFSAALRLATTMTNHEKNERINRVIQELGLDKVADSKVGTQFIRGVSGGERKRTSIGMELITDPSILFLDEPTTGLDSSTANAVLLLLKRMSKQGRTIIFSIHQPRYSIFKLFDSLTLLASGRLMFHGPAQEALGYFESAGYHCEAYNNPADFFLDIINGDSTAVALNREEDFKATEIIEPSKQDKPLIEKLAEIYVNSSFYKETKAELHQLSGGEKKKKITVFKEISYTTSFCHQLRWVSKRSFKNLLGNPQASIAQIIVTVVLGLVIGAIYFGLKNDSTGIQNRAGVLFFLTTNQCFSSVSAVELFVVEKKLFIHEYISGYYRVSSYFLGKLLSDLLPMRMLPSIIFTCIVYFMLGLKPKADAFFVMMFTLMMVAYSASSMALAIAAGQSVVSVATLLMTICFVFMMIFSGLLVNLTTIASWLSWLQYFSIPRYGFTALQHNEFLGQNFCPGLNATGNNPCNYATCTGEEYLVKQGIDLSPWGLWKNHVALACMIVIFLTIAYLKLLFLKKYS

CCCCCCC(=O)OCC
active: [6] 33.1 µM
inactive: [1] | [2] | [3] | [4] | [5] | [7] | [8] | [9] | [10] | [11] | [12] | [13] | [14] | [15] | [16] | [17]

Cc1cc(NC(=O)C(=O)O)cc(C)c1Oc1ccc(O)c2c1CCC2
inactive: [1] | [2] | [3] | [5] | [18] | [7] | [19] | [8] | [9] | [10] | [11] | [12] | [14] | [15] | [16] | [17]
active: [4] 0.303 µM | [6] 0.0026 µM | [13] 0.00778 µM

CC(=O)C(C)=CC1C(C)=CCCC1(C)C (centres undefined)
inactive: [1] | [2] | [3] | [5] | [6] | [18] | [7] | [8] | [9] | [10] | [11] | [12] | [13] | [14] | [15] | [16] | [17]

Cc1cccc(Nc2cc(Cl)nc(SCC(=O)O)n2)c1C
active: [6] 50 µM | [10] 50 µM | [14] 82.3 µM | [17] 10.9 µM
inactive: [1] | [2] | [3] | [4] | [5] | [18] | [7] | [19] | [8] | [9] | [11] | [12] | [13] | [15] | [16]

CC(CO)OC(C)CO (centres undefined) (tested in a mixture with another compound)
active: [6] 50 µM
inactive: [1] | [20] | [2] | [3] | [5] | [7] | [8] | [9] | [10] | [11] | [12] | [13] | [14] | [15] | [16] | [17]

C1CCC(SSC2CCCCC2)CC1
inactive: [1] | [2] | [3] | [4] | [5] | [18] | [7] | [8] | [9] | [10] | [11] | [12] | [13] | [14] | [15] | [16] | [17]
active: [6] 50 µM

CCc1c(C(=O)NN2CCCCC2)nn(-c2ccc(Cl)cc2Cl)c1-c1ccc(Br)cc1
active: [1] 82.7 µM | [2] 11.4 µM | [5] 35.5 µM | [6] 5.22 µM | [7] 84.3 µM | [8] 82.1 µM | [10] 86.8 µM | [11] 50 µM | [13] 39 µM | [14] 68.6 µM | [15] 50 µM | [16] 12.5 µM | [17] 32.3 µM
inactive: [20] | [3] | [9] | [12]
